Screening data: PubChem, National Center for Advancing Translational Sciences (NCATS)
A selection: hits, their analogues and other compounds. The true share with any hit is near 7.3%.
Tau FP inhib: tau fibrillization inhibition (FP) | P10636 | K18 P301L tau heparin fibrillization, Alexa594 FP, 6 h | Potency, µM (titrated, usually from 57.7 µM), inactives show at the top dose activity, negative = inhibition, usual class: inhibitors | 0.39% of 280,000 active | AID 1468; further: nearly all actives have a fitted effect of over 55% in size
Target sequence (P10636 561-689 P618L limits assumed): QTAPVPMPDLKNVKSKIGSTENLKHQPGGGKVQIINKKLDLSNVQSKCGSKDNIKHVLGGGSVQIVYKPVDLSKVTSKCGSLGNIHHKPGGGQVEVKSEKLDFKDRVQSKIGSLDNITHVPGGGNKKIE
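K18 P301L tau (15 uM unlabeled/0.24 uM Alexa 594-labeled, final) + compound + heparin 20 uM final; 100 mM NaOAc pH 7; 6 hr 37 C; ThT 30 uM final added, 1 hr RT; FP ex 555/em 632 nm.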
Gal4-VP16 FLuc: counter-screen for ROR gamma inhibitors: Gal4-VP16 reporter. Drosophila S2 Gal4-VP16 UAS-luciferase, luminescence, 20 h. Potency, µM (highest dose often 53.6 µM), for inactives: at the highest dose activity, negative = inhibition, usual class: inhibitors. 3.5% of 310,000 active. AID 2546;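 further: Gal4-VP16 expression switched on by copper sulfate through the metallothionein promoter; nearly all actives have a fitted effect of over 50% in size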
Tau fibril ThT: tau fibrillization inhibition (ThT binding). recombinant tau K18 P301L, heparin-induced fibrillization, ThT fluorescence. AID 1460. P10636. Potency, µM (highest dose often 57.4 µM), without a hit: at the top dose activity, negative = inhibition, hits mostly inhibitors. 2.1% of 270,000 active; further: nearly all actives have a fitted effect of over 55% in size
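Recombinant human tau K18 fragment […] carrying P301L, 15 uM unlabeled plus 0.24 uM Alexa 594-labeled, was fibrillized with 20 uM heparin in 100 mM sodium acetate pH 7 for 6 hr at 37 C; 30 uM ThT fluorescence read after 1 hr.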
Tau fluor counter: counter-screen for tau fibril formation inhibitors | tau K18 P301L Alexa594 fluorescence, heparin fibrillization | Potency, µM (doses to about 57.7 µM), inactives show at the highest dose activity change, negative = decrease | 0.93% of 280,000 active | AID 1463; further: nearly all actives have a fitted effect of over 55% in size
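Human tau K18 P301L (15 uM unlabeled, 0.24 uM Alexa 594-labeled) in 100 mM sodium acetate pH 7 with 20 uM heparin, 6 hr at 37 C. ThT 30 uM added, 1 hr ambient; Alexa 594 FP and total fluorescence read at 555/632 nm.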
RORg inh: inhibitors of mouse ROR gamma transcriptional activity | P51450 | Drosophila S2 Gal4-RORgamma UAS-luciferase reporter, 20 h | Potency, µM (highest dose often 53.6 µM), for the others: at the top dose activity change, negative = inhibition, actives largely listed as inhibitors | 5.4% of 310,000 active; further: nearly all actives have a fitted effect of over 60% in size
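Read-out: Photinus luciferase luminescence; inhibitors lower reporter signal. Insect Schneider cells with Gal4-ROR gamma fusion under metallothionein promoter, UAS reporter; 700 uM final copper sulfate induction, 20 hr, ambient temperature.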
Numbers without * were called inactive; ? = inconclusive; / = not tested or not shown; [ ] = another dose, or the depositor's remark. The call rests on the fitted dose curve; in most records, active means well fitted curve in the direction sought with a large enough effect; inconclusive means small, poorly fitted or top-dose-only effect, or another doubt; inactive means no such curve, though single readings can be large; an effect the other way counts as inactive or inconclusive. On the % scale 0 is the no-effect control and ±100 the full control effect; potency means the concentration at half of the fitted maximal effect.

SMILES	Tau FP inhib	Gal4-VP16 FLuc	Tau fibril ThT	Tau fluor counter	RORg inh
COc1ccc(-c2oc3cc(OC)ccc3c(=O)c2O)cc1	?	7.94µM*	-11.8%	-19.7%	5.01µM*
Cc1cc(N2CCCCC2)nc2ccc(NC(=O)/C=C/c3ccc(OC(C)C)cc3)cc12	5.1%	/	2.82µM*	8.91µM*[quencher]	/
C/C(=N\NC(=O)c1ccccc1O)c1c(O)n(C2CCCCC2)c(=O)[nH]c1=O	/	11.2µM*	/	/	5.01µM*
O=NN(CCO)CCO	/	-3.0%	/	/	0.8%
CCCCC/C=C\C=C\[C@H](CCCCCCCC(=O)O)OO	-2.2%	-11.4%	-5.1%	-6.2%	9.7%
O=C1NC(=S)N(c2ccc(F)cc2)C(=O)/C1=C/c1ccco1	/	-19.5%	/	/	-24.8%
CC(=NCc1cccnc1)c1c(O)n(C2CCCCC2)c(=O)[nH]c1=O	1.6%	-17.1%	-4.4%	-1.1%	5.7%
CN1C[C@H](C(=O)N[C@]2(C)O[C@@]3(O)[C@@H]4CCCN4C(=O)[C@H](Cc4ccccc4)N3C2=O)C=C2c3cccc4[nH]cc(c34)C[C@H]21	/	-2.1%	/	/	11.9%
CC(=NCCO)c1c(O)n(C2CCCCC2)c(=O)[nH]c1=O	-0.1%	-16.6%	-9.9%	-0.3%	18.1%
CC(C)[C@@]1(NC(=O)[C@@H]2C[C@H]3c4cccc5[nH]cc(c45)C[C@@H]3N(C)C2)O[C@@]2(O)[C@H]3CCCN3C(=O)[C@H](Cc3ccccc3)N2C1=O	-0.1%	2.1%	?	12.6µM*[quencher]	21.9%
COc1ccc(N2C(=O)CC(=O)NC2=O)cc1	-8.8%	/	?	-5.6%	0.7%[0.365 µM]
O=[N+]([O-])c1cc([As](=O)(O)O)ccc1O	2.0%	5.6%	?	-18.8%	12.7%
CNC(=O)COC(=O)c1ccc(-c2nc3ccccc3s2)s1	1.7%	0.316µM*	?	-9.9%	0.501µM*
CC[C@]1(O)CC(O[C@@H]2CC(N(C)C)C(O)C(C)O2)c2c(cc3c(c2O)C(=O)c2c(O)ccc(O)c2C3=O)C1C(=O)OC (some centres not stated)	-13.7%	2.24µM*	?	?	1.12µM*
CCC12CCCN3CCC4(c5ccc(OC)c(O)c5N(C(C)=O)C4CC1)C32 (configuration not stated)	-2.6%	?	-1.3%	-6.9%	33.5%
Cc1ccc(NC(=O)Nc2ccc3nc(N4CCN(C)CC4)cc(C)c3c2)cc1F	?	/	14.1µM*	7.08µM*[quencher]	/
Cc1cc(C(=O)NP(=O)(N2CCOCC2)N2CCOCC2)c(C)n1C1CC1	0.1%	-0.9%	-3.0%	-3.8%	16.2%
Cc1ccc(OCC(=O)N/N=C\c2ccc(O)c([N+](=O)[O-])c2)c([N+](=O)[O-])c1	6.1%	19.6%	12.6µM*	-21.7%	19.5%
C/C(=N\NC(=O)c1ccccc1)c1c(O)n(C2CCCCC2)c(=O)[nH]c1=O	/	20µM*	/	/	10µM*
COc1ccc(CN2C(=O)CC(=O)NC2=O)cc1	?	-0.4%	25.1µM*	-14.0%	14.1%
Cc1ccc(OCCOc2cccc(C=C3C(=O)NC(=O)NC3=O)c2)c(C)c1	/	3.98µM*	/	/	7.94µM*
Nc1ccc(Cl)cc1	/	-9.9%	/	/	8.0%
CCOc1ccc2nc(NC(=O)c3cccn(Cc4ccc(C)cc4)c3=O)sc2c1	-5.6%	/	-1.0%	-2.0%	/
O=C1NC(=O)N(Cc2ccccc2)C(=O)/C1=C/N1CCCc2ccccc21	?	-8.1%	10µM*	-23.9%	12.9%
C[n+]1c2cc(N)ccc2cc2ccc(N)cc21	4.7%	7.08µM*	?	?	?
SMILES	Tau FP inhib	Gal4-VP16 FLuc	Tau fibril ThT	Tau fluor counter	RORg inh
Clc1nc(Cl)nc(Cl)n1	/	-4.5%	/	/	-0.1%
Cc1ncc(CN2CC=C(c3ccccc3)CC2)c(N)n1	7.2%	-8.4%	-10.4%	-11.4%	?
CC1(C)C(=O)C=C[C@@]2(C)C1=C(O)C(=O)[C@@]1(C)C2CC[C@@]2(C)C(c3ccoc3)C[C@H]3O[C@@]321 (some centres not stated)	-17.7%	10µM*	?	-11.0%	8.91µM*
COc1ccc(C=O)cc1OC	/	6.6%	/	/	-0.5%
C=CC=O	/	-22.4%	/	/	-5.2%
C[C@@H]1CC[C@H]2[C@H](C)[C@H]3CC[C@@]4(O)[C@@H]5CC(=O)[C@H]6CC(=O)CC[C@]6(C)[C@H]5C[C@H]4[C@@H]3CN2C1	/	-3.4%	/	/	-1.4%
NCCc1c[nH]c2ccc(O)cc12	-1.1%	11.1%	-9.2%	-7.2%	3.1%
Cc1cc(C(=O)CN2C(=O)c3ccccc3C2=O)c(C)n1C1CC1	-11.1%	15.8µM*	-0.1%	-1.6%	26.6%
O=C(O)c1ccc[nH]c1=S	?	-4.6%	?	-17.1%	-7.3%
CC(C)C[C@H]1C(=O)N2CCC[C@H]2[C@]2(O)O[C@](NC(=O)[C@@H]3C=C4c5cccc6[nH]c(Br)c(c56)C[C@H]4N(C)C3)(C(C)C)C(=O)N12	8.0%	-25.9%	?	?	?
CCCCCSc1cc(OC)c(CCN)cc1OC	?	?	?	-13.8%	7.08µM*
